# Source: PubChem BioAssay (National Center for Advancing Translational Sciences (NCATS))
# KinaseGlo FLuc: Counterscreen for Luciferase (Kinase-Glo TM) Inhibition | Luciferin 4-monooxygenase (Photuris pensylvanica), Q27757 | Kinase-Glo luciferase, ATP luminescence, 8 min | Potency, µM (doses to about 38.3 µM), without a hit: at the top dose activity change, negative = inhibition, usual class: inhibitors | 0.28% of 200,000 active | AID 1379, 2008; note: % is set by controls: 0 for no effect and ±100 for the full control effect; nearly all actives have a fitted effect of over 60% in size
#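 Substrate mix (final 50 mM imidazole pH 7.2, 50 mM KCl, 7 mM MgCl2, 10 uM ATP, 0.01% Tween 20, 0.05% BSA) plus pin-tool compound, then Kinase-Glo detection mix; 8 min ambient, luminescence read.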
# ELG1 genotoxic: qHTS screen for small molecules that induce genotoxicity in human embryonic kidney (HEK293T) cells expressing luciferase-tagged ELG1; 1.3% of 330,000 active; HEK293T ELG1-luciferase reporter, luminescence, 16 h; Potency, µM (series often up to 46 µM), for inactives: at the highest dose activity change, positive = activation, usual class: activators; note: % of control where 0% means no effect; nearly all actives have a fitted effect of over 60% in size
#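 HEK293T cells expressing luciferase-tagged ELG1 were treated with compound or DMSO for 16 hr at 37°C. Luciferase activity was then read after 30 min with ONE-Glo at room temperature; rising signal flags genetic stress.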
# FLuc counter: qHTS profiling assay for firefly luciferase inhibitor/activator using purifed enzyme and Km concentrations of substrates (counterscreen for miR-21 project); Luciferin 4-monooxygenase (Photinus pyralis), P08659; purified FLuc, Km substrates, luminescence inhibition; Potency, µM (series often up to 57.5 µM), for inactives: top-dose activity change, negative = inhibition, actives largely listed as inhibitors; 6.9% of 360,000 active; AID 588342, 2011;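 note: plate controls were vehicle for no effect and reference inhibitor for full effect; nearly all actives have a fitted effect of over 55% in size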
# Target sequence (P08659 whole entry, looked up): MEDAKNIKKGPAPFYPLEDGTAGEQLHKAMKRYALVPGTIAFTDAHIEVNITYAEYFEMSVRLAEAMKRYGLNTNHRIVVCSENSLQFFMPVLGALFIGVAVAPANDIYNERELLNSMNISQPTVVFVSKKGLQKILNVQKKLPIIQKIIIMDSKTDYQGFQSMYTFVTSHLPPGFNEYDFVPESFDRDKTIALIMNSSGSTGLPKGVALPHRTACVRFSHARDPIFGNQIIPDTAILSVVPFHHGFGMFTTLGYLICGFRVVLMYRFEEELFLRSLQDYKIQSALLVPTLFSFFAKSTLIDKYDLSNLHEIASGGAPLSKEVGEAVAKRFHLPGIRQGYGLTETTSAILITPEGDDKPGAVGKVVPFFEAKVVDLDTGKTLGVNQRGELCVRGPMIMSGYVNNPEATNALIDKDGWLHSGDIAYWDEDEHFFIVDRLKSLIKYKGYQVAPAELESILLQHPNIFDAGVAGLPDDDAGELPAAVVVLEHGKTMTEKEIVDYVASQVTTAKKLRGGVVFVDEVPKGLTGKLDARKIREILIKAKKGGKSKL
#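 Biochemical qHTS of compounds, final roughly 60 µM downward over six points, against 10 nM purified firefly luciferase using Km concentrations of substrates (10 uM D-luciferin, 10 uM ATP) in Tris acetate pH 7.5 buffer; luminescence output.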
# SMN2 splice up: qHTS Assay for Enhancers of SMN2 Splice Variant Expression; HEK293 SMN2-luciferase splicing reporter, luminescence, 30-36 h; Potency, µM (top dose mostly 46.1 µM), for the others: at the top dose activity change, positive = activation, actives largely listed as activators; 2.8% of 210,000 active; AID 1458, 2008; note: % of control where 0% means no effect; nearly all actives have a fitted effect of over 55% in size
#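 HEK293 cells carry an SMN2 […]–luciferase reporter in which exon 7 inclusion puts luciferase in frame. Cells were plated 10-12 h before compound addition, then incubated 30-36 h at 37C. ONE-Glo luminescence was read; sodium butyrate at 4.5 mM final served as control.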
# Rab9 promoter act: qHTS Assay for Rab9 Promoter Activators; Huh7 Rab9 promoter-luciferase reporter, luminescence, 24 h; Potency, µM (top dose mostly 9.22 µM), inactives show at the highest dose activation, negative = inhibition, hits mostly activators; 2.8% of 320,000 active; AID 485297, 2010; note: % of control where 0% means no effect; nearly all actives have a fitted effect of over 60% in size
#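 Stable Rab9-luc Huh7, 1500 cells/well, 2 h settle; cmpd in DMSO, 24 h, 37 °C/5% CO2; luciferase reagent 10 min RT; luminescence.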
# NPC1 prom act: qHTS Assay for NPC1 Promoter Activators; 2.4% of 320,000 active; Huh7 NPC1 promoter luciferase reporter, 24 h; Potency, µM (top dose mostly 9.22 µM), without a hit: at the top dose activation, usual class: activators; note: % of control where 0% means no effect; nearly all actives have a fitted effect of over 60% in size
#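 Cells: Huh7 expressing luciferase under the NPC1 promoter, 1500/well. Seeded 2 h, compound added, incubated 24 h at 37 °C. Luciferase reagent, 10 min ambient, then luminescence.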
# The depositor's hits bear a star; ? = inconclusive; · = not tested or not shown; [ ] = another dose, or the depositor's remark. Rows were chosen to be rich in hits. Some 7.3% of all compounds tested hit in one or more screens of this group. Calls come from the whole dose curve; as a rule, active = well fitted curve in the direction sought with a large enough effect; inconclusive = small, poorly fitted or top-dose-only effect, or another doubt; inactive = no such curve, though single readings can be large; an effect the other way counts as inactive or inconclusive. Potency is the fitted concentration of half-maximal effect.
SMILES,KinaseGlo FLuc,ELG1 genotoxic,FLuc counter,SMN2 splice up,Rab9 promoter act,NPC1 prom act
CCc1ccc(CNc2nc3nc(C)c(Cc4ccccc4)c(=O)n3[nH]2)cc1,·,·,-14%,8%,·,·
O=c1oc2ccccc2cc1-c1cn2cc(Cc3ccccc3F)sc2n1,·,·,0.34µM*,1%,·,·
Cc1ccc(Nc2ncc3c(n2)CC(C)(C)CC3=O)cc1,3%,?,12µM*,11µM*,1.6µM*,2.2µM*
On1c(-c2ccccc2)nc2ccc(Cl)cc21,-4%,8%,17µM*,13µM*,?,?
COc1ccc2c(c1)CC(C(=O)NCCCN1CCN(c3ccc(F)cc3)CC1)CO2 (stereo not drawn),·,·,-1%,·,·,·
CCOC(=O)CSc1nc2cc3c(cc2c(=O)n1CCCC(=O)NCc1ccc2c(c1)OCO2)OCO3,·,·,5%,·,·,·
O=C(Nc1ccc(OC(F)(F)F)cc1)c1cnc2n(c1=O)CCS2,1%,7.3µM*,-11%,-55%,14%,?
CO/N=C/CC(=O)c1ccc(-c2ccccc2)cc1,-3%,11%,?,12%,12%,-4%
OCCN1CN=C(Nc2nc3ccccc3o2)NC1,0%,2%,0%,4%,-2%,-1%
O=C1c2ccccc2C(=O)N1CCOc1ccccc1Br,·,?,24µM*,·,?,28%
CCOC(=O)c1c(S(=O)(=O)N2CCCC(C(=O)N3CCN(c4cccc(C)c4C)CC3)C2)c(C)n(C)c1C (stereo not drawn),·,·,-3%,·,·,·
COc1ccccc1CN1CC(C(=O)NCc2c(F)ccc(C)c2F)CCC1=O (stereo not drawn),·,?,30µM*,·,?,?
COc1ccccc1OC(C)C(=O)Nc1cccc(-c2nc3ccccc3s2)c1 (stereo not drawn),·,·,11µM*,·,·,·
CCCc1cc(C(=O)Nc2ccc(F)cc2F)no1,-7%,12µM*,11µM*,-13%,?,19%
CN=C1S/C(=C\c2ccc(Cl)cc2)C(=O)N1C,·,10%,-1%,·,-3%,1%
CC(C)CCNC(=O)c1cccc(C(=O)NCCC(C)C)c1,-2%,2%,-1%,-10%,0%,-1%
COc1ccccc1NC(=S)N1CCC(c2nc3cc(C)c(C)cc3[nH]2)CC1,-2%,6%,13µM*,-1%,22%,4%
Cc1c(-c2nc(N)nc(C3CC3)c2C)nc(N)nc1C1CC1,-1%[7.66 µM],·,·,1%[9.22 µM],·,·
COc1ccc(-c2nc3nc(C)cc(=O)n3[nH]2)cc1,-8%,3%,17µM*,1%,18%,-3%
CCOc1ccc(NC(=O)c2ccc(NC(=O)c3ccccc3Br)cc2)cc1,·,?,-15%,·,-1%,-1%
Cc1ccc(NC(=O)CN2C(=O)C3(SCC(=O)N3c3ccc(F)c(F)c3)c3ccccc32)c(C)c1 (stereo not drawn),·,·,4%,·,·,·
O=C(CSc1nc2ccccc2c(=O)n1NC(=O)Cc1ccccc1)NCc1ccccc1,-1%,-6%,2%,-18%,0%,2%
O=C(Nc1ccn(-c2ccccc2)n1)c1ccc(Cl)cc1,-4%,10%,13µM*,7%[1.84 µM],16%,13%
CN(c1ccccc1)S(=O)(=O)c1nnc(NC(=O)c2cccs2)s1,·,·,1.1µM*,·,·,·
O=C1/C(=C\c2cccs2)Sc2ccc3ccccc3c21,-17%,3.7µM*,0.6µM*,15%[1.84 µM],20%,-3%
COC(=O)c1ccc(NC(=O)C(=O)N2CCN(C(=S)Nc3cccc(OC)c3)CC2)cc1,0%,-3%,-7%,-25%,-6%,-1%
C/C(=N/NC(=O)c1cccs1)c1cccs1,·,?,11µM*,·,2.5µM*,?
CCN(CC(=O)Nc1c(F)cccc1F)C(=O)c1ccc(COc2ccccc2)cc1,·,-5%,2%,·,6%,2%
